Source: PubChem BioAssay (several laboratories)
TcdB inh = TcdB glycohydrolase inhibition. AID 652162. inhibition, % at 9.99 µM. P18177. hit rate 0.24% among 350,000. TcdB glycohydrolase enzymatic assay, plate reader; in the data active = inhibition above about 10%
VHR inh abs = inhibitors of human VHR1 phosphatase (DUSP3) | inhibition, % at 13.3 µM | hit rate 0.52% among 290,000 | recombinant VHR phosphatase, pNPP absorbance; in the data active = inhibition above about 50%
PrPC surface inh = cell surface PrPC inhibition, primary TR-FRET screen | P04156 | TR-FRET read-out | inhibition, % at 13.8 µM | hit rate 0.43% among 370,000 | AID 720596; in the data active = inhibition above about 24%
Each line names hits and unclear results; the compound was inactive in the other large screens. This is a sample that favours compounds with a hit; in the whole collection about 0.82% have one here.

COc1ccc2c3c(n(C)c2c1)[C@@H](CO)N(C(=O)NC(C)C)CC31CCN(C(=O)NC(C)C)CC1	none (no result: VHR inh abs, PrPC surface inh)
C[C@H]1CN([C@@H](C)CO)C(=O)c2cc(-c3cncnc3)cnc2O[C@@H]1CN(C)CC1CCCC1	none (no result: VHR inh abs, PrPC surface inh)
CCCNC(=O)C[C@H]1CC[C@H]2[C@@H](COc3ccc(NC(=O)NCC)cc3C(=O)N2C)O1	none (no result: VHR inh abs, PrPC surface inh)
C[C@@H]1CN([C@@H](C)CO)C(=O)c2c(c3ccccc3n2C)-c2ccccc2CO[C@@H]1CN(C)Cc1ccc(C(F)(F)F)cc1	none (no result: VHR inh abs, PrPC surface inh)
C[C@@H]1CN([C@@H](C)CO)C(=O)CCCn2cc(nn2)CO[C@@H]1CN(C)S(=O)(=O)c1cccc(C#N)c1	none (no result: VHR inh abs, PrPC surface inh)
Cc1cc(-n2c(C)cc(C(=O)COc3ccc4ccc(=O)oc4c3)c2C)no1	none (no result: TcdB inh)
COc1ccc2c3c(n(C)c2c1)[C@H](CO)N(CC1CC1)CC31CCN(Cc2ccc(F)cc2)CC1	none (no result: VHR inh abs, PrPC surface inh)
CCCc1cn(CC[C@@H]2CC[C@@H](NC(=O)CCN3CCCCC3)[C@@H](CO)O2)nn1	none (no result: VHR inh abs, PrPC surface inh)
Cc1cc(C(=O)N2CCN(Cc3ccccc3)CC2)ccc1[N+](=O)[O-]	TcdB inh 12
Cc1cc(NCc2ccccc2)n2ncc(-c3ccccc3)c2n1	VHR inh abs 55
CCOC(=O)c1c(S(=O)(=O)N(C)Cc2ccccc2)c(C)n(C)c1C	VHR inh abs 58
CCOC(=O)c1c(-c2ccsc2)csc1N	none (no result: TcdB inh)
C[C@H]1CCCCO[C@H](CN(C)Cc2ccccc2)[C@@H](C)CN([C@@H](C)CO)C(=O)c2cc(N(C)C)ccc2O1	none (no result: VHR inh abs, PrPC surface inh)
CCCC(=O)Nc1ccc2c(c1)C(=O)N(C)C[C@@H](OC)[C@@H](C)CN(S(=O)(=O)c1cn(C)cn1)[C@H](C)CO2	none (no result: VHR inh abs, PrPC surface inh)
C[C@@H]1CN([C@H](C)CO)C(=O)c2cc(NC(=O)C3CCCCC3)ccc2O[C@@H](C)CCCCO[C@@H]1CN(C)S(=O)(=O)c1ccc(F)cc1	none (no result: VHR inh abs, PrPC surface inh)
CCOc1ccc2oc(C(=O)NCC3CCCO3)c(C)c2c1 (configuration not stated)	none
COc1ccc(NC(=O)/C(Cl)=C(/Cl)S(=O)Cc2ccc(Cl)cc2)cn1 (configuration not stated)	PrPC surface inh 29
CN1Cc2cc(C(=O)c3cc(Cl)cc(CSc4ncccn4)c3O)cnc2NC1=O	VHR inh abs 56 (no result: TcdB inh, PrPC surface inh)
O=C(NCc1ccccn1)c1ccc2c(=O)n3nc(Nc4ccccc4)sc3nc2c1	none
C[C@H](NC(=O)[C@@H]1[C@@H](CO)[C@@H]2Cn3c(ccc(-c4cccnc4)c3=O)[C@H]1N2C)c1ccccc1	none (no result: VHR inh abs, PrPC surface inh)
COc1cc(/C=N/NC2=NCCCCC2)ccc1O	TcdB inh 14
COc1ccc(C(O)(C(C)C)C(CN2CCOCC2)c2ccc(Cl)cc2)cc1 (configuration not stated)	none
CCCC#Cc1ccc(CC[C@H]2O[C@H]3CC[C@H](CO)O[C@H]3C[C@@H]2n2cc(C(C)(C)O)nn2)cc1	none (no result: VHR inh abs, PrPC surface inh)
COc1ccc(N2CCN(S(=O)(=O)c3c(C(=O)N4CCOCC4)c(C)n(C)c3C)CC2)cc1	VHR inh abs 51
CCC(=O)Nc1cccc(NC(=O)c2ccc(Br)cc2)c1	none
Cc1cccc(-c2ccc3ncnc(NCc4cccs4)c3c2)c1	none (no result: VHR inh abs)
C[C@H]1CN([C@@H](C)CO)S(=O)(=O)c2ccc(-c3ccc(C#N)cc3)cc2O[C@H]1CN(C)Cc1ccccn1	none (no result: VHR inh abs, PrPC surface inh)
Cc1cccc(C)c1OCc1nnc(SCC(=O)Nc2ccc(N3CCOCC3)cc2)o1	VHR inh abs 54
CCOc1cc(/C=N\n2nnnc2N)ccc1O	TcdB inh 23
Cc1oc(-c2ccc(Cl)cc2)nc1CN1CCCC(C(=O)N2CCOCC2)C1 (configuration not stated)	none
CCn1c(=O)cc(SCC(=O)NCc2ccccn2)c2ccccc21	VHR inh abs 55 (no result: TcdB inh)
CCOc1ccccc1NC(=O)CCNS(=O)(=O)c1cccc2nonc12	TcdB inh 14
CCS(=O)(=O)N[C@@H]1C=C[C@H](CC(=O)NC2Cc3ccccc3C2)O[C@H]1CO	none (no result: VHR inh abs, PrPC surface inh)
O=C(Nc1ccc(N2CCOCC2)cc1)c1cc2c(s1)CCCC2	none
CCOc1ccc(/C=N/n2nnnc2N)cc1OCC	none
CCCNC(=O)C[C@@H]1CC[C@H]2[C@@H](COC[C@@H](O)CN2Cc2cccc(F)c2)O1	none (no result: VHR inh abs, PrPC surface inh)
COc1ccc(S(=O)(=O)N(C)C[C@@H]2Oc3ccc(NS(=O)(=O)c4cccs4)cc3C(=O)N([C@H](C)CO)C[C@H]2C)cc1	none (no result: VHR inh abs, PrPC surface inh)
CC1=CC(c2ccccc2)n2nc(N3C(=O)C4CC=CCC4C3=O)nc2N1 (configuration not stated)	VHR inh abs 57 (no result: TcdB inh)
CC(=O)c1ccccc1NS(=O)(=O)c1cccc2nonc12	none
CC(=O)c1c[nH]c(C(=O)NCc2cccc(C(F)(F)F)c2)c1	VHR inh abs 53
Cn1c(CSc2ncccn2)nnc1SCC(=O)N1CCCCC1	none (no result: TcdB inh)
Oc1ccc(/C=N/NC2=NCCCCC2)cc1	none (no result: TcdB inh)
Cc1ccc(S(=O)(=O)N2CCC(c3nc4c(nnn4Cc4ccccc4)c(=O)[nH]3)CC2)cc1	none
COc1ccccc1-c1ccc2c(c1)[C@H]1[C@H](CCN1S(=O)(=O)c1cn(C)cn1)[C@H](CO)N2	none (no result: VHR inh abs, PrPC surface inh)
O=c1[nH]c(C2CCN(S(=O)(=O)c3ccc4c(c3)OCCO4)CC2)nc2c1nnn2Cc1ccccc1	VHR inh abs 52.9
O=C(CSc1nc(COc2ccccc2)nc2ccccc12)NC1CCCC1	none
COc1ccc(NC(=O)C(C)(C)Oc2ccc(Cl)cc2)cn1	none (no result: VHR inh abs)
Cc1noc(C)c1NC(=O)Nc1ccc2c(c1)C(=O)N([C@H](C)CO)C[C@H](C)[C@H](CN(C)C(=O)Nc1c(C)noc1C)O2	none (no result: VHR inh abs, PrPC surface inh)
CC(C)NC(=O)N(C)C[C@@H]1Oc2c(NC(=O)C3CCCCC3)cccc2C(=O)N([C@H](C)CO)C[C@H]1C	none (no result: VHR inh abs, PrPC surface inh)
O=C(NC1CC2CCCC(C1)N2Cc1ccccc1)c1cccc(F)c1 (configuration not stated)	VHR inh abs 56
Cc1ccc(NC2CCCN(C(=O)CCn3nccc3C)C2)cc1C (configuration not stated)	VHR inh abs 54
Cc1cc(C)c(OCC(=O)Nc2cc(C(=O)O)cc(C(=O)O)c2)cc1C	none
Cc1ccc(OCc2n[nH]c(=S)n2-c2ccc(Br)cc2)cc1	VHR inh abs 58
Cc1cc(N2CCN(c3cccc(C)c3C)CC2)nc(-c2ccccc2)n1	VHR inh abs 53 (no result: TcdB inh)
CCNC(=O)C[C@H]1CC[C@@H]2[C@H](COc3ccc(NC(=O)Nc4c(C)noc4C)cc3C(=O)N2C)O1	none (no result: VHR inh abs, PrPC surface inh)
C[C@@H]1CCCCO[C@@H](CN(C)Cc2ccc(C(F)(F)F)cc2)[C@H](C)CN([C@H](C)CO)C(=O)c2cc(NS(=O)(=O)c3cn(C)cn3)ccc2O1	none (no result: VHR inh abs, PrPC surface inh)
COc1ccc2c3c([nH]c2c1)[C@@H](CO)N(C(C)=O)CC31CN(C(=O)c2ccc3c(c2)OCO3)C1	none (no result: VHR inh abs, PrPC surface inh)
COc1ccc(NC(=O)Nc2ccc3c(c2)CC(=O)N([C@H](C)CO)C[C@@H](C)[C@H](CN(C)S(=O)(=O)c2cccs2)O3)cc1	none (no result: VHR inh abs, PrPC surface inh)
COc1ccccc1C1=NNC(=NCc2ccccc2)SC1	TcdB inh 10
C[C@@H]1CCCCO[C@@H](CN(C)C(=O)Cc2ccccc2)[C@@H](C)CN([C@H](C)CO)C(=O)c2cc(NC(=O)Nc3ccc(C(F)(F)F)cc3)ccc2O1	none (no result: VHR inh abs, PrPC surface inh)
O=C(C[C@@H]1CC[C@H](NC(=O)Nc2ccccc2)[C@H](CO)O1)NCc1ccccn1	none (no result: VHR inh abs, PrPC surface inh)
Cc1c(Cl)cccc1NC(=O)C1Cc2ccccc2CN1C(=O)c1ccccc1 (configuration not stated)	TcdB inh 11
